# Measured values reported in PubChem BioAssay (NCATS).
# Values without a mark were called inactive. Inconclusive results are not listed. Calls of active or inactive are those of the source. The call rests on the fitted dose curve; in most records, active means well fitted curve in the direction sought with a large enough effect; inconclusive means small, poorly fitted or top-dose-only effect, or another doubt; inactive means no such curve, though single readings can be large; an effect the other way counts as inactive or inconclusive.
# Tested on: not listed separately
# Assay: Confirmation and Secondary Assay for Modulators of Hemoglobin Beta Chain Splicing at IVS2 705 locus (AID 930);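 further: HeLa cells stably expressing the EGFP-705 splicing reporter; GFP fluorescence per well restored by corrected splicing of the IVS2-705 intron in EGFP; % of control where 0% means no effect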
# Conditions: HeLa EGFP-705 splicing reporter, GFP fluorescence, 48 h; series mostly up to 46.1 µM; activation: at the top concentration
# In short: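 HeLa cells stably carrying EGFP interrupted by mutant beta-globin intron 2 (IVS2-705) treated 2 days at 37C with compound; 500 nM antisense PNA as control. Correct splicing read as total peak GFP intensity per well by laser-scanning cytometry.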
row,SMILES,activation
1,COc1cc2c(cc1OC)C1C(=O)c3ccc4c(c3OC1CO2)C=CC(C)(C)O4 (stereo unspecified),-0.371%
2,COC(=O)[C@@]1(C)CCC[C@@]2(C)c3ccc(O)c(C(C)C)c3CCC21 (stereo partly specified),1.55%
3,CCOC(=O)C1(O)Oc2cc(OC)cc(OC)c2C(=O)C1c1ccccc1 (stereo unspecified),0.0765% [at 38.3 µM]
4,CC1(C)C(OC(=O)CCC(=O)O)CC[C@]2(C)C1CC[C@@]1(C)C2C(=O)C=C2[C@@H]3C[C@@](C)(C(=O)O)CC[C@]3(C)CCC21C (stereo partly specified),2.69%
5,COc1ccc2c(=O)c(OC)c(-c3ccccc3)oc2c1,1.68% [at 38.3 µM]

# Target: Dual specificity protein kinase CLK4 (Homo sapiens) (UniProt Q9HAZ1)
# Sequence (Q9HAZ1 whole entry, looked up): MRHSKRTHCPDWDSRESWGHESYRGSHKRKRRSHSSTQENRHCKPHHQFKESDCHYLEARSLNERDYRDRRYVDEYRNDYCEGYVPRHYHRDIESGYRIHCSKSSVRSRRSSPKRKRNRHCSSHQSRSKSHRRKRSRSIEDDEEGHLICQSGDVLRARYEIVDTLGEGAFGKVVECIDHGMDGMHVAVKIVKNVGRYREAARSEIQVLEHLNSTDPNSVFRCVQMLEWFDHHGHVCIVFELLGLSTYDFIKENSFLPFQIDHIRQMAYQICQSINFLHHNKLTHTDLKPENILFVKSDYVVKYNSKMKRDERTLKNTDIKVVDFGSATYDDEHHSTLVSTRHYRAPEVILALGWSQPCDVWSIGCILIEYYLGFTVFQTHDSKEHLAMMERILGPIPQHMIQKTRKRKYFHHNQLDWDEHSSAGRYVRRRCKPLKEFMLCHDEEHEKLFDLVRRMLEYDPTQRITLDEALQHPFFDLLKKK
# Assay: qHTS Assay for Inhibitors of CDC-like Kinase 4 (Kinase-Glo Assay) (AID 1770); further: nearly all actives have a fitted effect of over 65% in size; further: potency means the concentration at half of the fitted maximal effect; on activity, negative = inhibition: on the % scale 0 is the no-effect control and ±100 the full control effect
# Conditions: recombinant Clk4, Kinase-Glo ATP depletion luminescence; series mostly up to 66.7 µM; activity, negative = inhibition: at the top concentration
# In short: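 Readout: Kinase-Glo luminescence from ATP left after a 4.5 h room-temperature reaction of 25 nM Clk4 with 100 uM RS peptide and 1 uM ATP (final). Buffer: 25 mM Tris pH 7.5, 10 mM MgCl2.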
SMILES,Potency,"activity, negative = inhibition"
COc1ccc2[nH]cc(CCNc3ncnc4ccc(-c5ccccc5OC)cc34)c2c1,25.1 µM (active),
COc1cccc(-c2cncnc2NCc2ccccc2OC)c1,14.1 µM (active),
COc1cccc(Cn2c(=O)c(CCc3ccccc3)nc3cnc(N4CCN(C)CC4)nc32)c1,,-1.39%
CN1CCN(c2ncc3nc(-c4cccs4)c(=O)n(CCc4ccccc4)c3n2)CC1,,-2.43%
CN(C)c1ncc2nc(CCc3ccccc3)c(=O)n(Cc3cccs3)c2n1,,-1.42%
CN1CCN(c2ncc3nc(-c4cn(C)c5ccccc45)c(=O)n(CCC#N)c3n2)CC1,,-12.7%
